Assay results taken from PubChem BioAssay AID1792 (The Scripps Research Institute Molecular Screening Center, 2009).
Out of some 16,000 compounds screened, about 130 (0.81%) were called active. Cut-off read from the data, not from the text of the source: active = inhibition above about 75%; inactive = the rest. Only a selection was taken, and actives are over-represented in it overall.

biological target: NADPH oxidase 1 (Homo sapiens) (UniProt Q9Y5S8); experiment: inhibitors of human NADPH oxidase 1 (Nox1) (AID 1792); conditions: HT29 cells, luminol chemiluminescence ROS; at 6.7 µM; stronger effect = higher value
Sequence (Q9Y5S8 whole entry, looked up): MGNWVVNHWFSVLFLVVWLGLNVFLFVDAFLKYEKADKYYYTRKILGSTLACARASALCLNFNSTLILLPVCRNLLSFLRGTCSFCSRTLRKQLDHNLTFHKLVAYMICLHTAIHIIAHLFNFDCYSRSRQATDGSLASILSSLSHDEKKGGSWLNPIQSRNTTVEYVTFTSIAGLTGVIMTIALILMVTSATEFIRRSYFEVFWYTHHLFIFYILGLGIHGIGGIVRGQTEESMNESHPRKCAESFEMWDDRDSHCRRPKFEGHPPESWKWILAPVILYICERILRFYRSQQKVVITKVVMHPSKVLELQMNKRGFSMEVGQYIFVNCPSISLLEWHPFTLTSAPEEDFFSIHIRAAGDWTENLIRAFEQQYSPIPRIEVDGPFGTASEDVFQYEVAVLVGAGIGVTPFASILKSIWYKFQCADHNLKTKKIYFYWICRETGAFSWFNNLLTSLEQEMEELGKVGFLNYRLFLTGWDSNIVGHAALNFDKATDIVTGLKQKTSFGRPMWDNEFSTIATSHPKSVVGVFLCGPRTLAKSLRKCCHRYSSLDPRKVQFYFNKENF

SMILES	inhibition
COc1ccc(NC(=O)C2CC(C)=C(C)CC2C(=O)O)c(N2CCOCC2)n1 (configuration not stated)	-11.6% (inactive)
CC1(C)C=Cc2cc(-c3noc(-c4ccccc4)n3)ccc2O1	-38.9% (inactive)
CC1(C)c2ccccc2-n2c1cc(O)c(-c1ccccc1)c2=O	-50% (inactive)
Oc1c(Cl)c(Cl)c(Cl)c2ccccc12	-9.97% (inactive)
Cc1ccc(C(=O)N2CCN(c3cccc4[nH]ccc34)CC2)cc1	76% (active)
NS(=O)(=O)c1ccc(Oc2c(Cl)cccc2[N+](=O)[O-])cc1	21.2% (inactive)
Cc1cc(C(=O)NNC(=O)c2cc(C)n(C(C)(C)C)n2)no1	-45.9% (inactive)
Cc1ccc(OC(=O)c2nn(-c3ccccc3)nc2C)c([N+](=O)[O-])n1	-75.6% (inactive)
NS(=O)(=O)c1cc(C(F)(F)F)cc(C(F)(F)F)c1	-30.4% (inactive)
CC1=NCCNC(C)=C1N1CCOCC1	-21.2% (inactive)
N#C/C(=C\c1sccc1Oc1ccccc1)S(=O)(=O)c1ccc(C(F)(F)F)cn1	-16.5% (inactive)
O=C(c1ccccc1I)c1c[nH]c2ccccc12	13.6% (inactive)
O=C(O)c1cc(=O)[nH]c2c(Cl)cc(Cl)cc12	-17.9% (inactive)
CN(C)NC(=O)c1csnc1-c1c(Cl)cccc1Cl	-20.2% (inactive)
CC(C)(C)OC(=O)n1ccc2cc(Br)ccc21	-51.3% (inactive)
O=C(N[C@@H](Cc1ccc(O)cc1)C(=O)O)OCc1ccccc1	-6.06% (inactive)
CCOC(=O)Cc1cnc(NN=C2C3CC4CC(C3)CC2C4)s1	55.1% (inactive)
Cc1nn(C)c(C)c1Sc1nccc(-c2cccnc2)n1	17.5% (inactive)
Cc1c(S(=O)(=O)c2ccc(Cl)cc2)csc1C(=O)Nc1ccc2c(c1)OCCO2	-34.3% (inactive)
O=C1C(Cl)=C(Oc2cc(Cl)c(Cl)cc2Cl)C(=O)c2ccccc21	64% (inactive)
O=c1c(-c2nc(-c3ccc(C(F)(F)F)cc3)no2)cnc2n1CCS2	-4.83% (inactive)
N#CCCN(CCc1ccccn1)S(=O)(=O)c1ccc2c(c1)CCO2	35.1% (inactive)
CC(C)(C)c1cc(NC(=O)/C(C#N)=C/c2cccc(Cl)c2Cl)c(C(N)=O)s1	-9.18% (inactive)

SMILES	inhibition
O=C(Cn1c(=Nc2ccc(F)cc2)oc2ccccc2c1=O)c1ccccc1	-0.92% (inactive)
CC1(C)C2CC[C@](C)(C2)C1NC(=O)c1c(Cl)cccc1Cl (some centres not stated)	-15.2% (inactive)
OC(c1ccncc1)c1c[nH]c2ccccc12 (configuration not stated)	-46.2% (inactive)
Cc1nnsc1C(=O)N/N=C/c1ccccc1Cl	26.6% (inactive)
CCCCOC(=O)c1ccc(-c2ccccn2)s1	-10.4% (inactive)
COc1cc(OC)nc(/N=C/c2nc(-c3ccccc3)oc2O)n1	16.6% (inactive)
O=C(NCc1cc2ccccc2s1)C1CN(C(c2ccccc2)c2ccccc2)C1	-2.49% (inactive)
CC(=O)Nc1ccc(F)cc1F	-7.89% (inactive)
Cn1cnnc1SCC(=O)Nc1cc(C(F)(F)F)cc(C(F)(F)F)c1	-26.6% (inactive)
C#CC(C)(CC)OCC(O)CS(=O)(=O)O (configuration not stated)	-13.2% (inactive)
O=C1OC2(CCCCC2)OC1c1ccccc1 (configuration not stated)	-30.5% (inactive)
CCCN(CCC)S(=O)(=O)c1ccc(C(=O)N2CC3CCC(CC3)C2)cc1	-49.5% (inactive)
N#Cc1cccnc1NNC(=O)Nc1ccc(OCc2ccccc2)cc1	61.8% (inactive)
Cc1nn2c(=O)c3c4c(sc3nc2[nH]c1=O)CCCC4	-87% (inactive)
O=C(Oc1ccccc1N1CCCCC1)c1sc2ccccc2c1Cl	85.7% (active)
O=C(CNC(=O)c1ccccc1F)c1ccc(Br)cc1	-16.2% (inactive)
Cc1[nH]c2c(F)cc(F)cc2c(=O)c1I	-29.2% (inactive)
COc1ccc(NC(=S)Nc2ccc(OC)cc2)cc1	3.7% (inactive)
O=[N+]([O-])c1ccc(CSc2nc3cc(Cl)c(F)cc3[nH]2)cc1	10.8% (inactive)
CCCCNC(=O)OCCSCCS(=O)(=O)c1ccc(Cl)cc1	-35% (inactive)
NNC(=O)CC1C(=O)NCCN1Cc1c(Cl)cccc1Cl (configuration not stated)	14.9% (inactive)
NNC(=O)c1csc(COc2ccc(C3SCCS3)cc2)n1	4.76% (inactive)
CN(NS(=O)(=O)CS(C)(=O)=O)c1ncccc1[N+](=O)[O-]	-4.72% (inactive)

SMILES	inhibition
COc1ccccc1C1CCN(c2ccc([N+](=O)[O-])cn2)CC1	18% (inactive)
CSc1nnc(SC)n1CCNC(=O)Nc1cccc(Cl)c1	-65% (inactive)
CN(C)CCC(O)c1ccc2c(c1)OCCCCO2 (configuration not stated)	-25.5% (inactive)
CC(=O)Nc1ccc(NC(=O)c2cc(C)ccc2[N+](=O)[O-])c(C)c1	-28.7% (inactive)
Clc1ccc(-c2csc(N/N=C\c3ccn[nH]3)n2)cc1	19% (inactive)
O=S(=O)(c1ccc2c(c1)OCCO2)N1CCN(c2ccc(C(F)(F)F)cn2)CC1	-13.2% (inactive)
O=C(NCc1csc(-c2cccs2)n1)Nc1ccccc1-c1ccccc1	11.9% (inactive)
Cc1ccc2sc(NC(=O)NC(=O)c3c(Cl)cccc3Cl)nc2c1	-14.9% (inactive)
O=C1c2ccccc2C(=O)N1CNc1ccc(C2CCCCC2)cc1	-10.4% (inactive)
Cc1c(C(=O)Nc2ccccc2)sc2cc(C(C)(C)C)sc12	4.35% (inactive)
O=C1c2ccccc2O[C@@H](c2ccccc2)[C@@H]1NC1CCCCC1	-19.7% (inactive)
CN(Cc1nnc(-c2ccc3ccccc3c2)o1)c1nnc(C(F)(F)F)s1	10.6% (inactive)
O=C(O)C1CCC1C(=O)Nc1nnc(C2CC2)s1 (configuration not stated)	12% (inactive)
Fc1ccc(NC(=S)N2CCN=C2Nc2ccc(F)cc2)cc1	-49.7% (inactive)
CSc1nc(-n2nc(C)cc2C)nc(-c2ccco2)c1C#N	-107% (inactive)
N#CNC(N)=Nc1cc(Cl)ccc1Cl	-53.6% (inactive)
Cc1ccc(S(C)(=O)=NC(=O)NS(=O)(=O)Oc2ccc(Cl)cc2Cl)cc1 (configuration not stated)	-64.7% (inactive)
Cc1nn(-c2ccccc2)nc1C(=O)Nc1nnc(C2CC2)s1	-13.2% (inactive)
O=C(Nc1ccc(C(F)(F)F)cc1)Nc1ccccc1C(=O)O	-32.5% (inactive)
COC(OC)c1ccnc(SCC(=O)Nc2ccc(C(C)C)cc2)n1	-5.58% (inactive)
O=C(Nc1ccccc1C(F)(F)F)N1CCCC1c1cccnc1 (configuration not stated)	-8.11% (inactive)
